From PubChem BioAssay (Tox21)
Values joined by “and” are separate entries in the source; they are usually repeats but may differ in a detail not shown here. Equal values may be shown once. Results filed as inconclusive are left out. A call without a number means that no potency is given here. Active and inactive are the calls of the source. Calls follow the shape of the dose curve; as a rule, active = well fitted cell-killing curve with a large enough effect in the repeat runs; inconclusive = weak or mixed curves, or effect the other way; inactive = no such curve, though single readings can be large or run the other way.

Experiment: qHTS assay to identify small molecule antagonists of the peroxisome proliferator-activated receptor gamma (PPARg) signaling pathway - cell viability counter screen (AID 743194); also: nearly all actives have a fitted effect of over 55% in size
Settings: PPARg-bla HEK293H viability, CellTiter-Glo luminescence, 17 h, co-treated with 50 nM rosiglitazone; series mostly up to 62.6 µM; activity change, negative = cytotoxicity: at the top concentration
Description: U.S. Tox21 Program National Center for Advancing Translational Sciences [NCATS] NIH Chemical Genomics Center [NCGC] U.S. Environmental Protection Agency [EPA] National Institutes of Environmental Health Sciences [NIEHS] National Toxicology Program [NTP] U.S. Food and Drug Administration [FDA] Tox21 Assay Overview: The peroxisome proliferator-activated receptors (PPARs) are lipid-activated transcription factors of the nuclear receptor superfamily with three distinct subtypes namely PPAR alpha, PPAR delta (also called PPAR beta) and PPAR gamma (PPARg). All these subtypes heterodimerize with Retinoid X receptor (RXR) and these heterodimers regulate transcription of various genes. PPAR-gamma receptor (glitazone receptor) is involved in the regulation of glucose and lipid metabolism. To identify the compounds that activate PPAR-gamma signaling, GeneBLAzer PPAR gamma UAS-bla HEK293H cell line (Invitrogen, Carlsbad, CA, USA) containing a beta-lactamase reporter gene under the control of an Upstream Activator Sequence (UAS) was used to screen the Tox21 compound library. The cytotoxicity of the Tox21 compound library against the PPARg-bla cell line was tested in parallel by measuring the cell viability using CellTiter-Glo assay in the same wells.
Tox21 Assay Protocol Summary: PPARg-bla cells were dispensed at 3000 cells/5uL/well in 1536-well black wall/clear bottom plates using a Multidrop Combi (Thermo Fisher Scientific, Waltham, MA) dispenser. After the assay plates were incubated at 37 C and 5% CO2 for 5 h, 23 nL of compounds dissolved in DMSO, positive controls or DMSO only was transferred to the assay plate by a Pintool station (Kalypsys, San Diego, CA), followed by addition of 1ul Rosiglitazone (50 nM, final concentration in the wells). The assay plates were incubated at 37 C for 17 h, and then 1 uL of LiveBLAzerTM B/G FRET substrate was added using a Bioraptr Flying Reagent Dispenser (FRD) workstation (Beckman Coulter, Indianapolis, IN, USA). The assay plates were incubated at room temperature for 1 h and fluorescence intensity was measured by an Envision plate reader (PerkinElmer, Shelton, CT). For cell viability readout that measures cytotoxicity, 4 ul/well of CellTiter-Glo reagent was added into the assay plates using a Flying Reagent Dispenser. After 30 min incubation at room temperature, the luminescence intensity in the plates was measured using a ViewLux plate reader (PerkinElmer).
Potency is read from the fitted curve at half-maximal effect.

| SMILES | activity change, negative = cytotoxicity | Potency |
| --- | --- | --- |
| CNC[C@H](O)[C@@H](O)[C@H](O)[C@H](O)CO | 4.22% (inactive) |  |
| CC1(C)O[C@@H]2C[C@H]3[C@@H]4C[C@H](F)C5=CC(=O)CC[C@]5(C)[C@H]4[C@@H](O)C[C@]3(C)[C@]2(C(=O)CO)O1 |  | inactive |
| CCOC(=O)C1OC1c1ccccc1 (stereo not given) |  | inactive |
| O=C1CCCCC1 |  | inactive |
| O=C1N=C(O)CN1/N=C/c1ccc(-c2ccc([N+](=O)[O-])cc2)o1 |  | inactive |
| CCCCCCCCC |  | inactive |
| NC(=O)NNc1ccccc1 |  | inactive |
| Cc1cc(NS(=O)(=O)c2ccc(N)cc2)no1 |  | inactive |
| ClC1=C(Cl)C(Cl)(Cl)C(Cl)=C1Cl |  | 2.2 µM (active) and 3.09 µM (active) |
| CCCCOCCO | 0.209% (inactive) |  |
| CCCCC(CC)C(=O)OCCOCCOCCOC(=O)C(CC)CCCC (stereo not given) |  | inactive |
| Cc1cc(O)cc(C)c1Cl |  | inactive |
| Nc1c(S(=O)(=O)O)cc(Br)c2c1C(=O)c1ccccc1C2=O |  | inactive |
| Oc1ccc2ccccc2c1 |  | inactive |
| CCCCCCCCCCCCOCC1CO1 (stereo not given) |  | inactive |
| C=CC(=O)OCCCCCCCC(C)C |  | inactive |
| Cc1ccc(C(=O)O)o1 |  | inactive |
| CS(=O)(=O)Nc1ccc([N+](=O)[O-])cc1Oc1ccccc1 |  | inactive |
| CCc1ccccc1O |  | inactive |
| O=[N+]([O-])c1cccc(Cl)c1 |  | inactive |

| SMILES | activity change, negative = cytotoxicity | Potency |
| --- | --- | --- |
| OC[C@@H](O)[C@H](O)[C@H](O)[C@@H](O)CO |  | inactive |
| COCC(C)O (stereo not given) |  | inactive |
| Nc1cc(-c2ccncc2)c[nH]c1=O |  | inactive |
| CCCCCCCCCC(=O)O |  | inactive |
| O=C(c1cc(O)c(O)c(O)c1)c1ccc(O)c(O)c1O |  | inactive |
| CC(C)(C)C(=O)C1C(=O)c2ccccc2C1=O |  | inactive |
| Cc1cc(O)c2c(c1)C(=O)c1cc(O)cc(O)c1C2=O | -21.6% (inactive) |  |
| COC(=O)c1ccc(C(=O)OC)cc1 |  | inactive |
| CCC(C)C=O (stereo not given) |  | inactive |
| C/C=C(C)/C=C/C=C(C)C | 8% (inactive) |  |
| CC(C)n1c(/C=C/[C@@H](O)C[C@@H](O)CC(=O)O)c(-c2ccc(F)cc2)c2ccccc21 |  | inactive |
| OCC1CCCO1 (stereo not given) |  | inactive |
| O=[N+]([O-])C(CO)(CO)CO |  | inactive |
| Clc1ccc(Cl)c(Cl)c1Cl |  | inactive |
| C=C(C#N)C(=O)OCC |  | inactive |
| CC1Cc2ccccc2N1NC(=O)c1ccc(Cl)c(S(N)(=O)=O)c1 (stereo not given) |  | inactive |
| Cn1c([N+](=O)[O-])cnc1COC(N)=O |  | inactive |
| CN(C)c1ccc(C(=N)c2ccc(N(C)C)cc2)cc1 |  | 23.6 µM (active) |
| CC[Si](OC(C)=O)(OC(C)=O)OC(C)=O | 7.58% (inactive) |  |
| Cc1ccc(N)c(S(=O)(=O)O)c1 | 15.8% (inactive) |  |
